Several values for one entry are separate records, joined by “and”; a condition that tells them apart may be missing. Identical values can stand only once. Screen size: about 16,000 compounds; about 5,100 (32%) were called active. Not shown: some 25% with an inconclusive outcome. Calls come from the whole dose curve; as a rule, active = well fitted curve in the direction sought with a large enough effect; inconclusive = small, poorly fitted or top-dose-only effect, or effect the other way; inactive = no such curve, though single readings can be large or run the other way. Some of the results follow.

The AC50 is the concentration at which the activity in the assay is half-maximal.
% is set by controls: 0 for no effect and ±100 for the full control effect.

The target in the experiment is Cytochrome P450 3A4 (Homo sapiens) (UniProt P08684). In words: Cytochrome panel assay with activity outcomes. The note with it: recombinant CYP, pro-luciferin dealkylation, luminescence, p450-cyp3a4; series mostly up to 57.1 µM.
Chain of Cytochrome P450 3A4 (Homo sapiens) (P08684 whole entry, looked up): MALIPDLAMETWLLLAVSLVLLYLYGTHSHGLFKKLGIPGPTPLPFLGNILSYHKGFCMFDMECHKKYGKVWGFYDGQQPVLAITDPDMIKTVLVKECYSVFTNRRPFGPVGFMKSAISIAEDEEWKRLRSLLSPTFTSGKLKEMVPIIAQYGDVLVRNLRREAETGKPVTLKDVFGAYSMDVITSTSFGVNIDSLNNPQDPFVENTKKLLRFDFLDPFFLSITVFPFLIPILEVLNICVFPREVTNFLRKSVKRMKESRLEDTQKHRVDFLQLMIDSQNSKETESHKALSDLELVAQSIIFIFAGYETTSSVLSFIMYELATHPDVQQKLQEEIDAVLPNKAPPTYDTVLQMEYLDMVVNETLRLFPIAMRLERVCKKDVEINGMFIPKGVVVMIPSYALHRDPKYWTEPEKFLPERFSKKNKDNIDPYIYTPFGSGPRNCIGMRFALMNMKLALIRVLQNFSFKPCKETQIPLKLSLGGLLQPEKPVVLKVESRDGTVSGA
As to `Cn1c([N+](=O)[O-])cnc1CN1CCN(CCO)CC1`, the activity, negative = inhibition is -14.7% [at 11.4 µM] (inactive).

For the compound `CC(O)(CS(=O)(=O)Cc1ccccc1Cl)C(=O)Nc1cccc(C(F)(F)F)c1` (stereo unspecified), the AC50 is 2.51 µM (active).

`c1ccc(CCc2nc(-c3ccccc3)no2)cc1`: the AC50 result was “inactive”.

For `O=C(Cn1cccc1C(=O)c1ccccc1)NCc1cccs1`, the AC50 was 10 µM (active).

As to `Cc1cnc(CNc2ncncc2-c2ccc(N(C)C)cc2)cn1`, the AC50 is 2 µM (active).

`N[C@H](CCCP(=O)(O)O)C(=O)O`: the AC50 result was “inactive”.

Regarding `Clc1ccc2c(c1)N(CCCN1CCCC13CCCCC3)c1ccccc1S2`, the activity, negative = inhibition is -16.3% [at 11.4 µM] (inactive).

As for `FC(F)(F)c1nc(N2CCCC2)ncc1-c1nnnn1-c1ccccc1`, the activity, negative = inhibition was 21% [at 2.29 µM] (inactive).

Consider `CCOC(=O)c1nc2sc(C)c(C)c2c(=O)[nH]1`, for which the AC50 result is “inactive”.

On to `Cc1ccccc1-c1nc(N2CCN(C)CC2)c2ccccc2n1`, for which the AC50 is 20 µM (active).

Take `CSc1ccc(C#N)cc1NC(=O)c1cccc(Cl)c1`: the AC50 was 25.1 µM (active).

Turning to `CC(=O)NCCNc1ncnc2ccc(-c3ccoc3)cc12`, the AC50 entry was “inactive”.

As for `O=C(CN(Cc1ccccc1Cl)C(=O)c1ccc(CN2CCOCC2)o1)NCC1CCCO1` (stereo unspecified), the AC50 is 12.6 µM (active).

In the case of `CCOC(=O)C1=C(C)NC(C)=C(C(=O)OCC)C1c1sccc1C`, the AC50 was 11.2 µM (active).

For `Oc1ccc(CNCc2ccccc2)c2cccnc12`, the activity, negative = inhibition is -8.41% [at 11.4 µM] (inactive).

In the case of `C/C(=C/C(=O)NCc1ccccc1)C(=O)O`, the AC50 entry is “inactive”.

In the case of `Cc1cccc(Oc2ncnc3onc(C)c23)c1C`, the AC50 result is “inactive”.

Consider `COc1cc(-c2nnc(SCC(=O)Nc3ccc4c(c3)OCCO4)o2)cc(OC)c1OC`, for which the AC50 was 8.91 µM (active).

Consider `COc1ccc(C(=O)/C=C2/c3ccccc3CC(C)(C)N2C)cc1`, for which the AC50 was 7.08 µM (active).

As to `Cc1ccc(S(=O)(=O)Nc2ccccc2C(=O)c2ccc(C)c(C)c2)cc1`, the activity, negative = inhibition was -2.65% [at 11.4 µM] (inactive).

Take `Cc1ccc(C)c(C(=N)c2ccccc2Cc2ccccc2)c1`: the AC50 is 3.98 µM (active).

Turning to `Cc1ccc(S(=O)(=O)N[C@@H]2COC(=O)C/C=C\[C@H](C)COC(=O)N[C@@H](C)C(=O)C/C=C\[C@H]2C)cc1`, the AC50 is 3.16 µM (active).

Take `O=C(NCCCN1CCCCCC1)C1CC(=O)N(CCc2ccccc2)C1` (stereo unspecified): the AC50 entry was “inactive”.

Consider `CCc1n[nH]c(=S)n1/N=C/c1ccc2c(c1)OCO2`, for which the AC50 was 14.1 µM (active).

With `CN(C)c1ncc2nc(-c3cc(F)cc(F)c3)c(=O)n(C[C@H]3CCCO3)c2n1`, the AC50 entry was “inactive”.

With `CC(=O)Nc1ccc(S(=O)(=O)N=S(C)C)cc1`, the AC50 result was “inactive”.

As for `CC(=O)N(C)c1nnc(-c2cnccn2)s1`, the AC50 result was “inactive”.

With `O=[N+]([O-])c1ccc2nc(-c3ccccc3)n(OCc3ccc(Cl)cc3)c2c1`, the AC50 entry was “inactive”.

Take `COc1ncc2nc(-c3cccs3)c(=O)n(CCc3ccccc3)c2n1`: the concentration at half-maximal activity (AC50) is 10 µM (active).

Turning to `CCOc1ccccc1NC(=O)C1Cc2ccccc2CN1S(C)(=O)=O` (stereo unspecified), the activity, negative = inhibition was -25.2% [at 11.4 µM] (inactive).

Turning to `Cc1noc(NS(=O)(=O)c2ccc(N/C=C\C(=O)c3ccc4c(c3)OCO4)cc2)c1C`, the AC50 was 14.1 µM (active).

With `COc1ccc(-n2c(=O)c(-c3cccc(Cl)c3)nc3cncnc32)cc1`, the AC50 is 12.6 µM (active).

As to `Cc1ccc(S(=O)(=O)NCC(=O)N(CC(=O)NCc2ccco2)Cc2cccs2)cc1`, the AC50 was 4.47 µM (active).

In the case of `CC(=O)C=NCC(=O)O`, the activity, negative = inhibition is -0.504% [at 11.4 µM] (inactive).

`CCOc1cc(-c2noc(N)c2C#N)cc(OCC)c1OCC`: the AC50 was 0.2 µM (active).

With `O=C(/C=C/c1ccco1)NC(=S)Nc1ccc(N2CCOCC2)c(Cl)c1`, the activity, negative = inhibition is 12.4% [at 2.29 µM] (inactive).

For the compound `Cn1c(=O)n(CC#N)c2ccccc21`, the activity, negative = inhibition is -1.21% [at 2.29 µM] (inactive).

Take `O=C(O)c1ccc(SSc2ccc(C(=O)O)cn2)nc1`: the activity, negative = inhibition is -8.92% [at 11.4 µM] (inactive).

Regarding `Cn1cccc1C(=O)N1CCC2(CC1)CN(c1ccncc1)C2`, the AC50 entry was “inactive”.

On to `N#CCCn1c(=O)cnc2cnc(N3CCNCC3)nc21`, for which the AC50 result is “inactive”.

For the compound `CCCOc1ccc(/C=C/C(=O)Nc2ccc([N+](=O)[O-])cc2C)cc1`, the activity, negative = inhibition was 2.56% [at 11.4 µM] (inactive).

Take `Cc1cc(=O)[nH]c2c1c(C)nn2C1CCOC(C)(C)C1` (stereo unspecified): the AC50 entry is “inactive”.

With `O=C(O)c1cc2ccccc2c(S(=O)(=O)O)c1O`, the activity, negative = inhibition was 1.86% [at 11.4 µM] (inactive).

`CNc1cc(N2CCCCCC2)ccc1[N+](=O)[O-]`: the activity, negative = inhibition was -20.1% [at 2.29 µM] (inactive).

Regarding `CC(C)(Oc1ccc([C@@H]2CC2(Cl)Cl)cc1)C(=O)O`, the AC50 result is “inactive”.

With `OCc1ccc(-c2nn(Cc3ccccc3)c3ccccc23)o1`, the AC50 is 12.6 µM (active).

`CCn1c(SCC(=O)NC2CCCCC2)nnc1-c1cc2cccc(OC)c2o1`: the AC50 was 10 µM (active).

As for `CCCn1c(-c2cccs2)nc2nc3ccccc3nc21`, the AC50 was 10 µM (active).

Take `Cc1ccccc1NC1=NC(=S)N(c2ccccc2)C12CCOC(C)(C)C2` (stereo unspecified): the AC50 is 10 µM (active).

As for `O=C(Nc1cccc(F)c1)N1CC[C@@]2(CCCN(C(=O)c3cc(C(F)(F)F)cc(C(F)(F)F)c3)C2)C1`, the AC50 was 15.8 µM (active).

With `NC(=O)c1cc[n+](CC2=C(C(=O)O)N3C(=O)[C@@H](NC(=O)[C@H](c4ccccc4)S(=O)(=O)[O-])[C@@H]3SC2)cc1`, the AC50 entry was “inactive”.

Regarding `Cc1ccc(OCCNC(=O)c2cc(-n3cnnc3)ccc2Cl)cc1C`, the AC50 was 7.94 µM (active).

With `CC(C)C(=O)Nc1ccc(C(=O)NNC(=O)CCCOc2ccc(Cl)cc2Cl)cc1`, the AC50 result is “inactive”.

With `CCCC[C@@H]1C[C@H]1C(NC(=O)c1cccs1)c1ccc(Cl)cc1` (stereo partly specified), the AC50 was 5.01 µM (active).

`O=[N+]([O-])c1ccccc1/C=N/n1c(COc2ccccc2)n[nH]c1=S`: the AC50 is 5.01 µM (active).

Take `Cc1ccc(C(=O)C(OC(=O)CNS(=O)(=O)c2ccccc2)c2ccccc2)cc1` (stereo unspecified): the half-maximal activity concentration (AC50) is 14.1 µM (active).

On to `Cc1cc(C)cc(C(=O)N(NC(=O)Nc2ccc(Cl)cc2)C(C)(C)C)c1`, for which the concentration at half-maximal activity (AC50) was 15.8 µM (active).

On to `CC(C)CO/N=C1/C[C@@H](O)[C@@H](O)[C@@H]2[C@@H]3C(=O)N(C[C@@H]4CCCO4)C(=O)[C@H]3CC[C@@H]12`, for which the activity, negative = inhibition is -19.4% [at 11.4 µM] (inactive).

Take `COc1ccc(CNc2nc(-c3ccccc3CN(C)C)nc3ccccc23)c(OC)c1`: the AC50 was 7.94 µM (active).

With `Cc1cccc(CNc2nc(-c3cccnc3)nc3ccccc23)c1`, the AC50 is 1 µM (active).

Consider `CCOc1ccc(-n2c(=O)[nH]cc(C(=O)N3CCCc4ccccc43)c2=O)cc1`, for which the AC50 entry was “inactive”.

Regarding `CC(C)(C)C(=O)N1CCc2cc(-c3csc(N)n3)ccc21`, the half-maximal activity concentration (AC50) was 8.91 µM (active).

On to `Cc1ccc(CNC(=O)CCc2c(C)nc3ncnn3c2C)cc1`, for which the AC50 was 2 µM (active).

In the case of `CN1/C(=C\C(=O)COC(=O)Cn2nnc(-c3ccccc3)n2)C(C)(C)c2ccccc21`, the AC50 is 14.1 µM (active).

For `COc1cccc(Sc2cc(N3CCOCC3)nc(-c3ccccc3)n2)c1`, the concentration at half-maximal activity (AC50) is 0.794 µM (active).

As to `O=C1C[C@@H](O)[C@@H](O)[C@H]2[C@@H]3C(=O)N(C[C@@H]4CCCO4)C(=O)[C@@H]3CC[C@H]12`, the activity, negative = inhibition is 9.5% [at 11.4 µM] (inactive) and -5.79% [at 11.4 µM] (inactive).

Take `COC(=O)c1cc2n(n1)CCN(Cc1ccccc1F)C2=O`: the activity, negative = inhibition was 17.9% [at 2.29 µM] (inactive).

Turning to `CCCCNC(=S)NNC(=O)c1sccc1C`, the activity, negative = inhibition is 1.58% [at 2.29 µM] (inactive).

Take `O=C(Oc1ccc2ccccc2c1Br)N1CCCCCC1`: the AC50 was 14.1 µM (active).

For `Cc1ccc(OCC(=O)NNC(=O)c2cc3ccccc3o2)cc1`, the AC50 result is “inactive”.

For `COc1ccc(NC(=O)N2CC[C@@]3(CCCN(C(=O)c4cc(C(F)(F)F)cc(C(F)(F)F)c4)C3)C2)cc1`, the AC50 was 20 µM (active).

With `O=C1C[C@H]2C(=O)[C@@H]1[C@@H](C(=O)O)[C@H]2C(=O)O`, the activity, negative = inhibition was -3.12% [at 11.4 µM] (inactive).

As for `CCC[C@H]1C(=O)N2C(N(C)C)=Nc3ccc(C)cc3N2C1=O`, the AC50 entry is “inactive”.

As to `COc1ccc(N(CC(=O)N/N=C/c2cccs2)S(=O)(=O)c2ccc(OC)c(OC)c2)cc1`, the AC50 is 1.12 µM (active).

Regarding `COc1cnc(SCc2ccc(Cl)cc2)nc1Cl`, the AC50 entry was “inactive”.

Take `COc1ccc([N+](=O)[O-])cc1NC(=O)CC(C)c1ccccc1` (stereo unspecified): the AC50 was 7.08 µM (active).

`CCN(CC)S(=O)(=O)c1ccc(C(=O)Nc2ncn(Cc3ccccc3)n2)cc1`: the AC50 entry was “inactive”.

As for `CCOC(=O)c1cc(-c2ccccc2)sc1NC(=O)C(C)(C)C`, the AC50 result is “inactive”.

Consider `Cc1cc(Cl)ccc1OCC(=O)N/N=C1\CCCc2ccccc21`, for which the AC50 was 12.6 µM (active).

As to `CCc1ccc(OCC(=O)OC2CCS(=O)(=O)C2)cc1` (stereo unspecified), the AC50 result was “inactive”.

With `CC[C@@H](Nc1ncnc2nc[nH]c12)C(=O)O`, the activity, negative = inhibition is -5.2% [at 11.4 µM] (inactive).

Take `Cc1cc(N=Cc2c(CO)cnc(C)c2O)c(N=Cc2c(CO)cnc(C)c2O)cc1C.[Zn]`: the activity, negative = inhibition is -6.9% [at 11.4 µM] (inactive).

As for `O=C(c1cccc(F)c1)N1CCC2(CCN(Cc3ccccc3)CC2)CC1`, the AC50 result was “inactive”.

Consider `COc1cc(C(=O)OC(C)C(=O)Nc2ccc3c(c2)OCO3)ccc1OCc1c(C)noc1C` (stereo unspecified), for which the concentration at half-maximal activity (AC50) is 0.631 µM (active).

As to `Cc1cc(C(C)(C)C)c(O)c(C)c1CC1=NCCN1`, the AC50 result was “inactive”.

As for `CCCNC1CCS(=O)(=O)C1` (stereo unspecified), the AC50 entry is “inactive”.

Take `O=C(C(NS(=O)(=O)c1cccs1)c1ccccc1)N1CCN(c2ccccc2)CC1` (stereo unspecified): the AC50 was 3.16 µM (active).

For `CS(=O)(=O)c1ccc(Cn2c3c(c4cc(F)cc(F)c42)CCC[C@H]3CC(=O)O)cc1`, the AC50 is 39.8 µM (active).

As to `CCN(CC)c1ccc(NC(=O)c2cnn(CC)c2)cc1`, the AC50 result was “inactive”.

For `C=C(C)COc1ccc2c(c1)CCC1C2CC[C@]2(C)C(=O)/C(=N/O)CC12` (stereo partly specified), the activity, negative = inhibition is 1.68% [at 11.4 µM] (inactive).

Take `COc1ccc(CC(=O)NCc2ccccn2)cc1OC`: the activity, negative = inhibition was -4.2% [at 2.29 µM] (inactive).

On to `COc1ccc2c(c1)-c1c(sn(-c3ccc(OC)c(OC)c3)c1=S)C(C)(C)N2`, for which the activity, negative = inhibition was -15.9% [at 2.29 µM] (inactive).

For `CC(C)NC(=O)N1CC[C@@]2(CCCN(C(=O)c3cccn3C)C2)C1`, the AC50 result is “inactive”.

In the case of `CC(=O)NCCNc1nc(-c2cccc(NS(C)(=O)=O)c2)nc2ccccc12`, the AC50 is 15.8 µM (active).

Regarding `COc1cccc(-c2csc(N3CCN(CC(=O)NNC(=O)c4ccc(Cl)cc4)CC3)n2)c1`, the half-maximal activity concentration (AC50) was 11.2 µM (active).

As for `COCCn1c(C)cc(C2=NNC(=Nc3ccc(F)cc3)SC2)c1C`, the activity, negative = inhibition was 15.3% [at 11.4 µM] (inactive).
